Source: PubChem BioAssay (NCATS)
Inconclusive results are not listed. The source made the active and inactive calls. Unless noted, the call rests on the fitted dose curve; in most records, active means well fitted curve in the direction sought with a large enough effect; inconclusive means small, poorly fitted or top-dose-only effect, or another doubt; inactive means no such curve, though single readings can be large; an effect the other way counts as inactive or inconclusive.

Columns and labels:
[1] = target: Cytochrome P450 2D6 (Homo sapiens) (UniProt P10635); experiment: Cytochrome P450 family 2 subfamily D member 6 (CYP2D6) small molecule antagonists: luciferase biochemical (cell-free) qHTS assay (AID 1645840; active means well fitted curve in the direction sought with a large enough effect in the repeat runs; an effect the other way counts as inactive or inconclusive; further: nearly all actives have a fitted effect of over 55% in size; further: potency means the concentration at half of the fitted maximal effect)
Sequence of Cytochrome P450 2D6 (Homo sapiens) (P10635 whole entry, looked up): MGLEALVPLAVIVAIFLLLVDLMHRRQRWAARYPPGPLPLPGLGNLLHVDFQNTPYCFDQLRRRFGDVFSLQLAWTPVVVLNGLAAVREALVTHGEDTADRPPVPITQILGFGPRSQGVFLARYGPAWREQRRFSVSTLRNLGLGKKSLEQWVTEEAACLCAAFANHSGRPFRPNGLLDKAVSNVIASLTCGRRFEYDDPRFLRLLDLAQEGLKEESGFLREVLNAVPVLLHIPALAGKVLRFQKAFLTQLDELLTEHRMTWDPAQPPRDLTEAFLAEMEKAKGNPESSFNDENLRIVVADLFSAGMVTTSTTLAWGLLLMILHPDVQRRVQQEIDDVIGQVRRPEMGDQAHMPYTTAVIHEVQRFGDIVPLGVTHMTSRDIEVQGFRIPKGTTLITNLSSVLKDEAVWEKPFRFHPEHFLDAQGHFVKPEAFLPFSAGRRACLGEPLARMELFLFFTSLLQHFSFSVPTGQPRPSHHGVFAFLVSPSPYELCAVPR
Procedure, shortened: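 P450-Glo CYP2D6 system: proluciferin substrate converted by enzyme to luciferin, read by luminescence proportional to activity. Enzyme-substrate mix with compound 10 min at room temperature, then NADPH regeneration 1 h before detection reagent.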

NIH3T3 = experiment: Cytotoxic Profiling of Annotated Libraries Using Quantitative High-Throughput Screening (AID 1296008); details: Five cell lines viability, CellTiter-Glo ATP luminescence, 48-72 h; max response: stronger effect = lower value; further: nearly all actives have a fitted effect of over 60% in size; further: potency means the concentration at half of the fitted maximal effect; on max response: on the % scale 0 is the no-effect control and ±100 the full control effect
Procedure, shortened: (§1)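 Compounds were pin-transferred onto cells and incubated 48 or 72 hr at 37 degree Celsius, 95% humidity. CellTiter-Glo was added, plates sat 10 min at room temperature, then ATP-coupled luminescence was imaged as the viability read-out.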

C33A = experiment: Primary qHTS to identify gynecologic anti-cancer compounds using libraries of approved drugs and bioactive compounds (AID 1345084); details: Gynecologic cancer cell panel viability, ATPlite luminescence, 48 h; series mostly up to 57.5 µM; further: nearly all actives have a fitted effect of over 55% in size; further: potency means the concentration at half of the fitted maximal effect
Procedure, shortened: (§2)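 Five-concentration response, 48 h; readout is ATP-driven luciferase luminescence.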

CAOV3 = experiment: as above; details: Gynecologic cancer cell panel viability, ATPlite luminescence, 48 h; series mostly up to 57.5 µM
Procedure, shortened: as §2

Es-2 = experiment: as above; details: Gynecologic cancer cell panel viability, ATPlite luminescence, 48 h; series mostly up to 57.5 µM
Procedure, shortened: as §2

HeLa = experiment: as above; details: Gynecologic cancer cell panel viability, ATPlite luminescence, 48 h; series mostly up to 57.5 µM
Procedure, shortened: as §2

Hek293T = experiment: as above; details: Gynecologic cancer cell panel viability, ATPlite luminescence, 48 h, control line for the selectivity index; series mostly up to 57.5 µM
Procedure, shortened: as §2

PA-1 = experiment: as above; details: Gynecologic cancer cell panel viability, ATPlite luminescence, 48 h; series mostly up to 57.5 µM
Procedure, shortened: as §2

SKOV3 = experiment: as above; details: Gynecologic cancer cell panel viability, ATPlite luminescence, 48 h; series mostly up to 57.5 µM
Procedure, shortened: as §2

Tov-21-G = experiment: as above; details: Gynecologic cancer cell panel viability, ATPlite luminescence, 48 h; series mostly up to 57.5 µM
Procedure, shortened: as §2

Tov112D = experiment: as above; details: Gynecologic cancer cell panel viability, ATPlite luminescence, 48 h; series mostly up to 57.5 µM
Procedure, shortened: as §2

HEK293 = experiment: Cytotoxic Profiling of Annotated Libraries Using Quantitative High-Throughput Screening (AID 1296008); details: Five cell lines viability, CellTiter-Glo ATP luminescence, 48-72 h; max response: stronger effect = lower value; further: nearly all actives have a fitted effect of over 60% in size; further: potency means the concentration at half of the fitted maximal effect; on max response: on the % scale 0 is the no-effect control and ±100 the full control effect
Procedure, shortened: as §1

HACAT = experiment: qHTS assay to identify novel small-molecules to repurpose for Merkel cell carcinoma treatment (AID 1296009); details: MCC and control cell lines, CellTiter-Glo viability, 72 h; at 44.8 µM (top of the series) unless noted; further: nearly all actives have a fitted effect of over 60% in size
Procedure, shortened: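 Luminescence from CellTiter-Glo, read 10 min after addition at room temperature, reported viability following a 72 hr, 37 degree celsius treatment with NPC or MIPE compounds in titration; values normalized to plate controls.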

[2] = Cytotoxicity counterscreen for inhibitors of SARS-CoV-2 cell entry (AID 1645845; calls by dose curve; further: on the % scale 0 is the no-effect control and ±100 the full control effect; nearly all actives have a fitted effect of over 50% in size)
Procedure, shortened: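 After a 15 min room-temperature ATPLite 1step step, luminescence reflected ATP remaining in HEK293-ACE2 cells exposed to compound for 1 h plus 48 h at 37 C, with percent activity set by cell and no-cell controls.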

N#Cc1ccccc1-c1cc(-c2ccccn2)cn(-c2ccccc2)c1=O
inactive: Potency [1] | max response (NIH3T3) -0.815% | Potency (C33A) | Potency (CAOV3) | Potency (Es-2) | Potency (HeLa) | Potency (Hek293T) | Potency (PA-1) | Potency (SKOV3) | Potency (Tov-21-G) | Potency (Tov112D)

CC(C)=CCC[C@]1(C)C=Cc2c(O)c3c(c(CC=C(C)C)c2O1)O[C@]12C(=C[C@@H]4CC1C(C)(C)O[C@@]2(C/C=C(/C)C(=O)O)C4=O)C3=O
active: Potency (HEK293) 0.731 µM | Potency (NIH3T3) 1.16 µM | Potency (C33A) 5.62 µM | Potency (CAOV3) 3.16 µM | Potency (Es-2) 3.16 µM | Potency (HeLa) 5.01 µM | Potency (Hek293T) 5.62 µM | Potency (PA-1) 4.47 µM | Potency (Tov-21-G) 7.94 µM | Potency (Tov112D) 5.01 µM

Cc1ccc(-n2nccn2)c(C(=O)N2CCN(c3nc4cc(Cl)ccc4o3)CCC2C)c1 (centres undefined)
active: Potency [1] 16.9 µM
inactive: outcome (NIH3T3) | outcome (HACAT) | Potency (C33A) | Potency (CAOV3) | Potency (Es-2) | Potency (HeLa) | Potency (Hek293T) | Potency (Tov-21-G) | Potency (Tov112D)

CCCCn1cc(C(=O)c2cccc3ccccc23)c2ccccc21
inactive: Potency [1] | max response (NIH3T3) 3.07% | outcome (HACAT) | Potency (C33A) | Potency (CAOV3) | Potency (Es-2) | Potency (HeLa) | Potency (PA-1) | Potency (SKOV3) | Potency (Tov-21-G) | Potency (Tov112D)

Cc1sc2c(c1C)C(c1ccc(Cl)cc1)=NC(CC(=O)OC(C)(C)C)c1nnc(C)n1-2 (centres undefined)
inactive: Potency (C33A) | Potency (Hek293T)
active: Potency (HEK293) 0.651 µM | Potency (PA-1) 2 µM

C/C(=C\c1csc(C)n1)[C@@H]1C[C@@H]2O[C@@H]2CCC[C@H](C)[C@H](O)[C@@H](C)C(=O)C(C)(C)[C@@H](O)CC(=O)O1
inactive: Potency [2]
active: Potency (HEK293) 0.0065 µM

OC(CNc1ccccc1)Cn1c2ccc(Br)cc2c2cc(Br)ccc21 (centres undefined)
inactive: Potency (C33A) | Potency (CAOV3) | Potency (Es-2) | Potency (HeLa) | Potency (Hek293T) | Potency (PA-1) | Potency (SKOV3) | Potency (Tov-21-G) | Potency (Tov112D)
active: Potency [1] 16.9 µM

CC(=O)OC[C@]12C[C@H](OC(C)=O)C(C)=C[C@H]1O[C@@H]1[C@H](O)[C@@H](O)[C@@]2(C)[C@]12CO2
active: Potency (NIH3T3) 1.01 µM | Potency (CAOV3) 1 µM | Potency (Es-2) 1.26 µM | Potency (Hek293T) 0.398 µM | Potency (Tov112D) 2.24 µM

COc1ccc(C23CCC(=O)C=C2N(C)CC3)cc1OC (centres undefined)
inactive: max response (HEK293) -6.12% | max response (NIH3T3) -27.9% | Potency (C33A) | Potency (CAOV3) | Potency (Es-2) | Potency (Hek293T) | Potency (PA-1) | Potency (Tov-21-G) | Potency (Tov112D)
active: Potency (SKOV3) 25.1 µM

C[C@]12CC[C@H](OC3OC(CO)C(O)C(O)C3OC3OC(CO)C(O)C(O)C3O)C[C@@H]1CC[C@@H]1C2CC[C@]2(C)[C@@H](C3=CC(=O)OC3)CC[C@]12O (some centres undefined)
inactive: outcome (NIH3T3) | Potency (CAOV3) | Potency (HeLa) | Potency (PA-1) | Potency (SKOV3)
active: Potency (Tov112D) 7.08 µM

CCC1(O)CCC2C3CCC4=CC(=O)CCC4C3CCC21CC (centres undefined)
inactive: max response (NIH3T3) 1.71% | outcome (HACAT) | Potency (C33A) | Potency (CAOV3) | Potency (Es-2) | Potency (Hek293T) | Potency (PA-1) | Potency (SKOV3) | Potency (Tov-21-G) | Potency (Tov112D)
